Source: PubChem BioAssay
Unmarked numbers belong to inactive results. Activity calls are given as the source filed them.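 The calls were made as follows: active = growth inhibition above 50% at the single 2 µM test dose, taken to imply half-maximal potency below 2 µM; inactive = the rest.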

assay: antimalarial activity against Dd2 strain (AID 2302);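 also: 0% = DMSO untreated growth and 100% = chloroquine plus artemisinin killed control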; details: P. falciparum Dd2 in RBCs, LDH growth readout, 72 h; at 2 µM; active compounds read high

SMILES	growth inhibition
COc1ccccc1CC1CCCN(C2CCC(NC(=O)c3cc4ccccc4[nH]3)CC2)C1 (stereo not drawn)	21%
COc1ccc2nccc([C@@H](O)CN3CCC(NC(=O)/C=C/c4cccc(NC(C)=O)c4)CC3)c2c1	60% (active)
c1ccc(-c2cc(NCc3cccc4ccccc34)c3[nH]ncc3n2)cc1	5%
Cn1nc(-c2ccc(NC(=O)Nc3cc(C(F)(F)F)ccc3F)c(F)c2)c2cnc(NCCCn3ccnc3)nc21	97% (active)
COc1ccc2nccc(N3CCN(CCNCc4ccc5c(n4)NC(=O)CS5)CC3)c2c1	23%
FC(F)(F)c1ccc2nc(-c3ccc(-c4cccc(CNCCc5ccncc5)c4)s3)[nH]c2c1	95% (active)
O=C(NCCCCN1CCC(c2ccc3c(c2OC(=O)c2ccc(NC(=O)c4ccc(Cl)cc4)cc2)CCCC3)CC1)c1ccc(NC(=O)c2ccc(Cl)cc2)cc1	99% (active)
NCCCCNc1cc(-c2ccnc(Nc3cccc(Cl)c3)n2)ccn1	91% (active)
CCCN1CCN(c2ccccc2NS(=O)(=O)c2ccc(C(=O)Nc3ccc(Cl)cc3)cc2)CC1	9%
Cc1ccc(C(=O)Nc2ccc(Nc3ccnc4cc(-c5ccncc5)ccc34)cc2O)cc1	100% (active)
Cc1cc(NCCC(=O)NCc2cccc(F)c2)nc(NCCc2ccc(F)cc2)n1	2%
Cc1ccc(Nc2nccc(NCC(O)c3cccc(C(F)(F)F)c3)n2)cc1 (stereo not drawn)	74% (active)
CC(C)NCc1ccc(-c2cccc(-c3nc4ccc(F)cc4[nH]3)c2)cc1	96% (active)
